About 79,000 compounds went through this panel and 15% of them were active in at least one assay; those are over-represented in the sample as a whole. Values without a mark were called inactive. Active and inactive are the calls of the source. Cut-off read from the data, not from the text of the source: active = growth inhibition above about 70%; inactive = the rest.
Assays:
[1] = NCI Yeast Anticancer Drug Screen. Data for the rad50 strain (AID 155);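 note: 0% = growth of vehicle-only cultures of the same strain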; details: S. cerevisiae rad50 strain growth inhibition; at 50.0 µM; hits give high values
How it was run: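 Relative growth inhibition (compound vs vehicle) was measured in yeast with a defined repair-gene alteration.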

[2] = NCI Yeast Anticancer Drug Screen. Data for the mec2-1 strain (AID 157); details: S. cerevisiae mec2-1 strain, at 50.0 µM, hits give high values
How it was run: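 Readout is yeast growth inhibition, normalised to vehicle-treated controls, in the mec2-1 strain exposed to compound.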

[3] = NCI Yeast Anticancer Drug Screen. Data for the sgs1 mgt1 strain (AID 161);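 note: 0% = growth of cultures given vehicle only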; details: S. cerevisiae sgs1 mgt1 strain, at 50.0 µM, hits give high values
How it was run: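 Yeast cells carrying a defined DNA-repair defect were exposed to test compounds. Growth inhibition was measured relative to vehicle-treated controls.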

[4] = NCI Yeast Anticancer Drug Screen. Data for the cln2 rad14 strain (AID 165);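 note: 0% = growth equal to vehicle treated cultures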; details: S. cerevisiae cln2 rad14 strain, at 50.0 µM, hits give high values
How it was run: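 Relative to vehicle controls, growth inhibition of compound-treated cln2 rad14 yeast was recorded.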

[5] = NCI Yeast Anticancer Drug Screen. Data for the bub3 strain (AID 167); details: S. cerevisiae bub3 mutant strain, at 50.0 µM, hits give high values
How it was run: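 Screening used yeast with an engineered genetic alteration affecting cell cycle control. Compound-exposed cultures were compared with vehicle cultures, and reduced growth was taken as inhibition.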

[6] = NCI Yeast Anticancer Drug Screen. Data for the mlh1 rad18 strain (AID 175); details: S. cerevisiae mlh1 rad18 strain growth inhibition; at 50.0 µM; hits give high values
How it was run: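 Test agents were incubated with a yeast strain of defined genotype (DNA damage repair defect). Inhibition of growth was derived by comparison with vehicle-exposed cultures.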

Compound | growth inhibition [1] | growth inhibition [2] | growth inhibition [3] | growth inhibition [4] | growth inhibition [5] | growth inhibition [6]
Cc1ccc(S/C=C/C(=O)Nc2ccccc2)cc1 | -10.8% | 13.4% | 7.1% | 43.1% | 2.85% | 5.6%
O=C(O)COc1ccccc1C1CCCCC1 | 0.15% | 7.6% | 6.25% | -4.9% | -18.6% | -2.2%
CC(=O)Oc1cc(C(F)(F)F)ccc1C(=O)OC1(C)OC(=O)c2ccc(C(F)(F)F)cc2O1 (configuration not stated) | -34.1% | -12.9% | -21.4% | -2.85% | -13.9% | -16.9%
COc1ccccc1OCC(=O)O | 23.6% | 0.2% | -17.8% | -24.9% | -11.9% | 23.2%
COc1ccc(S(=O)(=O)N/N=C/c2cc(I)cc([N+](=O)[O-])c2O)cc1 | 15.1% | 0.6% | 9.85% | 8% | -3.85% | 2.5%
COC(=O)N/N=C(\C)CC(=O)Nc1ccc(Cl)cc1 | -22.9% | -32.6% | -28.2% | -5.95% | -27.2% | -43.7%
O=C(CC(C(=O)c1cccs1)c1ccsc1)c1ccsc1 (configuration not stated) | -14% | -50.2% | -4.4% | 7.55% | 25.2% | -25.6%
N#CCCCCCCCCCCC(=O)O | -24.6% | -55.9% | 1.95% | 1.45% | -59.4% | -10.2%
CC1(C)OC(C(F)(F)F)(C(F)(F)F)c2cc(C(C)(C)C)ccc2S1 | -26.9% | -29.8% | -12.7% | -35.4% | -1% | -9.95%
O=C1c2ccccc2C(O)(c2ccc(O)cc2)c2ccccc21 | -3.25% | 0.1% | -0.95% | -0.3% | 6.1% | 6.2%
COC(=O)NC(=Nc1ccc(Oc2ccccc2)cc1NC=O)NC(=O)OC | 0.15% | -14.8% | -13.6% | 25.4% | 15.9% | 11.5%
C[Si](C)(CCCOCC1CO1)O[Si](C)(C)CCCOCC1CO1 (configuration not stated) | 26.9% | -29.4% | -5.05% | 17.6% | -8.4% | -31.1%
CN=C(NN(C)C)c1ccc(NC(=O)c2ccc(C(=O)Nc3ccc(C(=NC)NN(C)C)cc3)cc2)cc1 | 8.4% | 7.65% | 10.8% | 10.1% | -13.8% | 13.9%
S=c1c2ccccc2sn1-c1ccccc1 | 26.2% | 21.6% | 14.9% | -0.85% | -12.9% | 51.5%
COc1ccc(C2=Nc3cccc4c3N(CCC4)C2c2ccc(OC)cc2)cc1 (configuration not stated) | 0.45% | 2.45% | 3% | 7.6% | -2.95% | 4.8%
CC1=CC(=O)C(c2ccccc2)CC1 (configuration not stated) | -0.2% | -5.65% | 14.8% | -32.7% | -0.75% | -5.3%
O=C1c2ccccc2C(=O)c2c1ccc1c2N=C(c2ccc(F)cc2)CC(c2ccc(Cl)c(Cl)c2)N1 (configuration not stated) | 58% | 20.1% | 5% | -14.7% | 7.65% | 43.6%
CCc1ccc[n+](-c2ccncc2CC)c1 | -7.9% | -9.55% | -9.15% | -12.9% | 2.8% | -9.8%
CCc1c(O)c2c(c(O)c1C(C)=O)C(=O)c1c(cc(O)c(C(=O)O)c1C(=O)O)C2=O | -3.15% | 9.8% | 24.2% | 10.2% | 20.3% | 12.8%
CCC(=O)C1C(=O)CC(=O)C(C)C1c1ccccc1OC (configuration not stated) | -14.8% | -6.6% | 4.5% | 38.5% | 27.8% | 10.4%
O=C1c2ccccc2-c2ccc(N3C(=O)C=CC3=O)cc21 | 98.6% (active) | 98.6% (active) | 98.8% (active) | 56.2% | 92.4% (active) | 92.2% (active)

Compound | growth inhibition [1] | growth inhibition [2] | growth inhibition [3] | growth inhibition [4] | growth inhibition [5] | growth inhibition [6]
CCC(C)(CCC(C)C)c1ccncc1 (configuration not stated) | -3.45% | 9.3% | -0.05% | -8.45% | -0.75% | 3.05%
Cn1c(=O)c2c(nc(NCCNc3nc4c(c(=O)n(C)c(=O)n4C)n3C)n2C)n(C)c1=O | 1.85% | -3.35% | -46.2% | -25.1% | -20.8% | -31.7%
C1CCN(SN2CCCCC2)CC1 | -4.4% | -15.7% | -3.6% | -13.2% | 4.75% | 5.7%
CCC1(C)CC(C)(C)c2cc(C(C)=O)c(C)cc21 (configuration not stated) | 8.1% | -1.05% | -4.7% | -29.5% | 11.3% | 4.15%
CC(O)/C=C/c1ccccc1O (configuration not stated) | 2.05% | 2.85% | -13.9% | -41.5% | -5.65% | -13.6%
CC1CC(C)NC(C)C1 (configuration not stated) | -17.1% | -25.6% | -50% | 3.15% | -10.9% | -7.6%
CCOC(=O)c1cccc(N)c1 | -9.6% | -22.2% | -25% | -6.35% | -12.5% | -6.8%
O=C1C(=O)c2ccccc2C(O)=C1CCCc1ccc(S(=O)(=O)c2ccccc2)cc1 | 2.35% | 11.8% | 0.7% | 55.1% | 16.2% | 9.2%
CC(C)N(C(=O)c1ncccc1C(=O)c1ccccn1)C(C)C | -11.4% | -5.65% | -4.75% | -5.2% | -5.85% | -5.05%
Cc1ccc([N+](=O)[O-])c(N)n1 | 3.25% | -5.65% | -2.45% | 2.3% | 3.8% | 1.3%
O=C(OCCN1CCOCC1)C1C[C@@H](O)CN1C(=O)c1ccc2c(c1)OCO2 (some centres not stated) | -10.8% | -5.85% | 7.7% | 1.9% | -14.2% | 6.25%
CC1(C)OC2(C)CCC1C1C2N1C(=O)Nc1cccc(Cl)c1 (configuration not stated) | -4.05% | -13.8% | -2.25% | -2.45% | -7.9% | -18.5%
NC1C=NNC1=O (configuration not stated) | -11.1% | -7.95% | -9.5% | -13.2% | -10.1% | -23.9%
Oc1ccc2ccccc2c1C=NCCS | 24.9% | 6.25% | 2.7% | -25.6% | -3.4% | 3.15%
CCCOC(=O)c1ccccc1C=O | -12.1% | -3.5% | -18.6% | -49.9% | -10.3% | 23.4%
COc1ccc(C(=O)CCC(=O)O)c(C)c1 | 7.45% | 13.1% | -0.85% | 1.55% | 19.6% | 5.25%
CC(C)CNC(=S)N/N=C/c1ccc(N)cc1 | 31.6% | 13.7% | 3% | 27.8% | 6% | -1.1%
CNCCC(=O)c1ccccc1 | -20.9% | -14.3% | -14.4% | -64.8% | -17.6% | 2.25%
O=C1COc2ccccc2OCCOCCOc2ccccc2OC1 | 11.2% | -2.9% | -2.7% | -12.2% | 2.3% | -14.9%
CCN(CC)CCCNc1ccc2ncn3c4ccc(O)cc4c(=O)c1c23 | -14.8% | -36.3% | -54% | 11.8% | -27.8% | -6.65%
COC(=O)c1ccc(OC(=O)Nc2cccc(C(C)=O)c2)cc1 | 14.2% | 14.9% | 10.6% | -9.2% | 12.7% | 34.8%

From PubChem BioAssay (NCI)
